In PubChem BioAssay AID1259418 (Broad Institute, 2018) one finds max activity data, which are given here for 72 compounds.

Among all 3,400 compounds or so, about 840 (25%) were called active. Not shown: some 11% with an inconclusive outcome.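 Rule for the calls: active = fitted half-maximal concentration of signal decrease at or below twice the sample's top tested concentration; inconclusive = flat curve between -70 and -30 percent, or poor fit; inactive = flat within 30 percent, signal rise, or potency above limit.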 The list is a sample of the results. Measured potencies and affinities stand elsewhere.

The test can be described thus: inhibitors of Toxoplasma growth in IFN-γ-primed HeLa – cell-based, ME49Luc, luciferase, 72 h, dose response (AID 1259418). The settings on record: T. gondii ME49Luc in IFN-y HeLa, stronger effect = lower value, -100% = high-dose IFN-γ control wells; at 19.5 µM unless noted.
`O=C(Cc1cccnc1)N1CC(=O)N2[C@H](CO)[C@H](c3ccc(/C=C/c4ccccc4)cc3)[C@@H]2C1`: the max activity was 20.1% [at 10 µM] (inactive).
As to `CC(C)C#Cc1ccc([C@@H]2[C@@H](CO)N3C(=O)CN(C(=O)NC4CCCC4)C[C@H]23)cc1`, the max activity was 19% [at 10 µM] (inactive).
Consider `C/C=C/c1ccc([C@H]2[C@H](CO)N3C(=O)CN(C(=O)NC4CCCCC4)C[C@@H]23)cc1`, for which the max activity is 19.7% (inactive).
Regarding `O=C(Cc1cccnc1)N1CC(=O)N2[C@H](CO)[C@@H](c3ccc(/C=C/c4ccccc4)cc3)[C@H]2C1`, the max activity was 9.82% [at 10 µM] (inactive).
Consider `CCc1ccc2c(c1)cc(S(=O)(=O)c1ccccc1)c(=O)n2CC(=O)NCCC1=CCCCC1`, for which the max activity was -4.67% [at 2.6 µM] (inactive).
In the case of `Cc1nc(OCC(=O)NCc2ccc(F)cc2)c2ccccc2n1`, the max activity is 25% [at 10 µM] (inactive).
As for `CCc1nc(OCC(=O)Nc2ccc(OC)cc2)c2ccccc2n1`, the max activity is -14.2% (inactive).
`CC(=O)N1CCN(C(C)C)C(c2nnc3ccc(C(=O)N4CCCC4)cn23)C1` (configuration not stated): the max activity is 43.3% (inactive).
Consider `COCC(=O)N1CC(=O)N2[C@H](CO)[C@@H](c3ccc(-c4ccccc4F)cc3)[C@H]2C1`, for which the max activity was 43.4% (inactive).
Regarding `COc1ccc(-c2ccc([C@@H]3[C@@H](CO)N4C(=O)CN(Cc5ccccc5)C[C@@H]34)cc2)cc1`, the max activity was 9.38% [at 5 µM] (inactive).
Regarding `COCC(=O)N1CC(=O)N2[C@H](CO)[C@@H](c3ccc(-c4ccncc4)cc3)[C@H]2C1`, the max activity is 45.2% (inactive).
Regarding `COc1ccc(-c2ccc([C@@H]3[C@@H](CO)N4C(=O)CN(Cc5ccccc5)C[C@H]34)cc2)cc1`, the max activity is 18% [at 10 µM] (inactive).
The figure for `Cc1ccc(CNC(=O)Cn2c(=O)c(S(=O)(=O)c3ccccc3)cc3ccccc32)cc1` is 11% [at 0.16 µM] (inactive); for `Cc1ccc2[nH]c(C(=O)N3CCN(c4ccccn4)CC3)c(NC(=O)c3ccc(Cl)cc3)c2c1` it is 30.8% [at 10 µM] (inactive).
Regarding `COCC(=O)Nc1ccc(-c2nc(-c3ccc(C)cc3C)co2)cc1`, the max activity is 13.9% [at 0.16 µM] (inactive).
In the case of `O=C(c1ccccc1F)N1CCC2(CC1)Nc1cc(F)ccc1-n1cccc12`, the max activity is -7.85% [at 2.6 µM] (inactive).
In the case of `CCCCC(=O)Nc1ccc(-c2nc(-c3ccccc3)co2)cc1`, the max activity is 9.5% [at 10 µM] (inactive).
With `COCCCN1CCc2nc(SCc3nc(-c4ccc(OC)cc4)oc3C)[nH]c(=O)c2C1`, the max activity is 25.5% [at 0.16 µM] (inactive).
For the compound `Cc1nc(CCNC(=O)C2CCN(S(=O)(=O)c3ccc(F)c(Cl)c3)CC2)cs1`, the max activity is 8.69% [at 5 µM] (inactive).
The figure for `Cc1ccc(-c2coc(-c3ccc(NC(=O)Nc4cccc(Cl)c4)cc3)n2)cc1` is 13.6% [at 2.6 µM] (inactive); for `COc1ccc(-c2cc(C(=O)Nc3ccc4c(c3)CCC(=O)N4)c3ccccc3n2)cc1` it is 13.4% [at 5 µM] (inactive).
Take `Cc1oc(-c2ccccc2)nc1Cn1nnc(-c2nc(-c3cccc(Cl)c3)no2)c1C`: the max activity is -9.25% [at 5 µM] (inactive).
In the case of `COc1ccc2[nH]cc(CCNC(=O)c3sc4ncnc(N(C)C5CCCCC5)c4c3C)c2c1`, the max activity was 9.31% [at 5 µM] (inactive).
On to `Cc1ccc(-c2coc(-c3ccc(NC(=O)Nc4ccc(F)cc4F)cc3)n2)c(C)c1`, for which the max activity was 9.31% [at 0.68 µM] (inactive).
As for `COc1ccc(Cl)cc1NC(=O)Nc1ccc(-c2nc(-c3ccccc3)co2)cc1`, the max activity was -16.1% [at 0.68 µM] (inactive).
The figure for `COc1ccccc1CNC(=O)CC1N=C2c3ccccc3N=C(SCc3ccc(Cl)cc3)N2C1=O` (configuration not stated) is 28% [at 5 µM] (inactive).
The figure for `COc1ccc(CNC(=O)CC2N=C3c4ccccc4N=C(SCc4ccccc4Cl)N3C2=O)cc1` (configuration not stated) is 18.1% [at 0.68 µM] (inactive).
The figure for `COc1ccccc1CNC(=O)CCC1N=C2c3ccccc3N=C(SCc3ccccc3Cl)N2C1=O` (configuration not stated) is -11% [at 0.35 µM] (inactive); for `COc1ccc(CNC(=O)CC2N=C3c4ccccc4N=C(SCc4cc(=O)n5cc(Cl)ccc5n4)N3C2=O)cc1` (configuration not stated) it is -22.2% (inactive); for `COc1ccccc1CNC(=O)CCC1N=C2c3ccccc3N=C(SCc3ccccc3F)N2C1=O` (configuration not stated) it is 8.88% (inactive).
As to `O=C(CCC1N=C2c3ccccc3N=C(SCc3ccccc3Cl)N2C1=O)NCc1cccs1` (configuration not stated), the max activity was 20.4% [at 5 µM] (inactive).
`COc1ccccc1CNC(=O)CC1N=C2c3ccccc3N=C(SCc3cc(=O)n4ccccc4n3)N2C1=O` (configuration not stated): the max activity is 17.5% [at 0.16 µM] (inactive).
With `O=C(CCC1N=C2c3ccccc3N=C(SCc3ccccc3F)N2C1=O)NCc1ccco1` (configuration not stated), the max activity is 61.5% [at 10 µM] (inactive).
The figure for `COc1ccc(CNC(=O)CCC2N=C3c4ccccc4N=C(SCc4ccccc4Cl)N3C2=O)cc1` (configuration not stated) is -10.1% [at 0.16 µM] (inactive).
For the compound `Cc1nc(OCC(=O)Nc2cc(Cl)ccc2C)c2ccccc2n1`, the max activity was 25.9% [at 0.16 µM] (inactive).
As for `CCOC(=O)C1CCCN(c2nc(-c3ccc(OC)cc3)nc3ccccc23)C1` (configuration not stated), the max activity is -19.8% [at 0.16 µM] (inactive).
Take `O=C(CC1N=C2c3ccccc3N=C(SCc3ccccc3F)N2C1=O)NCc1ccccc1` (configuration not stated): the max activity was 8.54% [at 0.16 µM] (inactive).
The figure for `O=C(CC1N=C2c3ccccc3N=C(SCc3ccccc3F)N2C1=O)NCc1ccc(F)cc1` (configuration not stated) is 15.6% [at 0.68 µM] (inactive).
Regarding `CCOC(=O)CSC1=Nc2ccccc2C2=NC(CC(=O)NCc3cccs3)C(=O)N12` (configuration not stated), the max activity is 29.5% (inactive).
For the compound `N#CCSC1=Nc2ccccc2C2=NC(CCC(=O)NCc3cccs3)C(=O)N12` (configuration not stated), the max activity was 19.3% [at 1.35 µM] (inactive).
For the compound `Cc1ccc(-c2coc(-c3ccc(NC(=O)NCCc4ccccc4)cc3)n2)cc1`, the max activity is 19.3% [at 2.6 µM] (inactive).
As for `COc1ccc(-c2nc(NC3CCCCCC3)c3ccccc3n2)cc1`, the max activity was 19.2% [at 0.16 µM] (inactive).
In the case of `Clc1ccc(-c2nc(NC3CCCCC3)c3ccccc3n2)cc1`, the max activity was 16.4% (inactive).
The figure for `Clc1ccc(-c2nc(NC3CCCCCC3)c3ccccc3n2)cc1` is 14.3% [at 10 µM] (inactive); for `COc1ccc(-c2nc(NC3CCCCC3)c3ccccc3n2)cc1` it is -27.2% [at 5 µM] (inactive); for `COc1ccc(-c2nc(Nc3cc(OC)cc(OC)c3)c3ccccc3n2)cc1` it is 19% [at 5 µM] (inactive).
`COc1ccc(-c2nc(Nc3ccccc3F)c3ccccc3n2)cc1`: the max activity was 11.7% (inactive).
Consider `COc1ccc(-c2nc(Nc3ccc(Cl)cc3C)c3ccccc3n2)cc1`, for which the max activity is -19.8% [at 10 µM] (inactive).
Turning to `Cc1cnc(N2CC[C@H]3CN(CC(=O)N(C)C)S(=O)(=O)[C@@H]3CC2)nc1`, the max activity is 21.5% (inactive).
As for `O=C(CCc1ccc2nc(-c3ccccc3)[nH]c2c1)N1CCC(N2CCCCC2)CC1`, the max activity is 57.7% (inactive).
The figure for `c1ccc(-n2ncc3c(NC4CCCCCCCCCCC4)ncnc32)cc1` is 53.5% [at 10 µM] (inactive).
`Cc1nc(-c2ccc(F)cc2)sc1-c1ccc(SCCN2CCCCC2)nn1`: the max activity was 10.2% [at 0.16 µM] (inactive).
Take `Cc1ccc(Cn2c(=O)c3nn(C)cc3n3c(=O)n(Cc4nc(-c5cccc(C)c5)oc4C)nc23)cc1`: the max activity is 8.72% [at 10 µM] (inactive).
The figure for `COc1ccc(-c2nc(N3CCN(c4cc(C)ccc4C)CC3)c3ccccc3n2)cc1` is 11.7% [at 0.68 µM] (inactive); for `O=C(CCC1N=C2c3ccccc3N=C(SCc3ccccc3F)N2C1=O)NC1CCCCC1` (configuration not stated) it is 96.1% (inactive); for `O=C(CC1N=C2c3ccccc3N=C(SCc3ccccc3Cl)N2C1=O)NC1CCCCC1` (configuration not stated) it is 14% (inactive).
In the case of `Cc1ccc(CSC2=Nc3ccccc3C3=NC(CC(=O)NC4CCCCC4)C(=O)N23)cc1` (configuration not stated), the max activity was 39.6% (inactive).
For the compound `O=C(CC1N=C2c3ccccc3N=C(SCc3cccc(Cl)c3)N2C1=O)NC1CCCCC1` (configuration not stated), the max activity was -15.8% [at 0.16 µM] (inactive).
Consider `Cc1cccc(C(=O)N2CCC3(CC2)Nc2ccc(Cl)cc2-n2cccc23)c1`, for which the max activity was 5.23% (inactive).
For the compound `COc1ccc(OC)c(NC(=O)Nc2ccc(-c3nc(-c4ccccc4)co3)cc2)c1`, the max activity was 13.4% [at 0.68 µM] (inactive).
The figure for `COc1ccc(-c2nc(Nc3cccc(C(F)(F)F)c3)c3ccccc3n2)cc1` is -7.84% [at 5 µM] (inactive); for `N#C[C@@H]1[C@@H](c2ccc(-c3cccnc3)cc2)[C@H](CO)N1C(=O)Nc1ccc(F)cc1` it is 48.3% [at 10 µM] (inactive).
Consider `CCOc1cccc(-c2noc(-c3nnn(Cc4nc(-c5ccc(C)cc5)oc4C)c3C)n2)c1`, for which the max activity is -11.7% [at 0.68 µM] (inactive).
The figure for `CN1C(=O)CCc2cc(NC(=O)c3cnccn3)ccc21` is 158% [at 10 µM] (inactive).
Take `COc1ccc(-c2nc(Nc3cc(Cl)ccc3OC)c3ccccc3n2)cc1`: the max activity is 12.5% [at 0.68 µM] (inactive).
Take `Cc1ccc2c(c1)cc(S(=O)(=O)c1ccccc1)c(=O)n2CC(=O)NCC1CCCO1` (configuration not stated): the max activity was -10.7% [at 10 µM] (inactive).
Take `CCOc1ccccc1NC(=O)N1CCN(Cc2nc(-c3ccc(C)cc3)oc2C)CC1`: the max activity is -15.8% (inactive).
Consider `COc1ccc(OC)c(CNc2nc(-c3ccc(Cl)cc3)nc3ccccc23)c1`, for which the max activity is 14.3% (inactive).
Regarding `N#C[C@H]1[C@@H](c2ccc(-c3cccc(F)c3)cc2)[C@@H](CO)N1C(=O)NC1CCCC1`, the max activity is 14.8% [at 2.6 µM] (inactive).
Turning to `N#C[C@@H]1[C@@H](c2ccc(-c3cccc(F)c3)cc2)[C@H](CO)N1C(=O)NC1CCCC1`, the max activity is 20.3% [at 10 µM] (inactive).
For `Cc1nc(-c2ccc(F)cc2)sc1-c1ccc(SCc2ccccc2)nn1`, the max activity was 20.5% [at 10 µM] (inactive).
Regarding `COc1ccc(-c2nc(N3CCN(c4cc(Cl)ccc4C)CC3)c3ccccc3n2)cc1`, the max activity was 23.2% [at 1.35 µM] (inactive).
